# Screening data deposited in PubChem BioAssay by National Center for Advancing Translational Sciences (NCATS).
# In the library only some 2.4% were active in any assay of this set; here they are far more common.
# Cruzain inh noDet: qHTS Assay for Promiscuous and Specific Inhibitors of Cruzain (without detergent) | purified cruzain, Z-FR-AMC fluorescence, no detergent | Cruzipain (Trypanosoma cruzi), P25779 | 2.3% of 200,000 active | AID 1476, 2009 | Potency, µM, inactives show max response, negative = inhibition, actives largely listed as inhibitors;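 further: plate controls were enzyme without inhibitor for no effect and buffer without enzyme for full effect; nearly all actives have a fitted effect of over 40% in size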
# Target sequence (P25779 123-467 limits assumed): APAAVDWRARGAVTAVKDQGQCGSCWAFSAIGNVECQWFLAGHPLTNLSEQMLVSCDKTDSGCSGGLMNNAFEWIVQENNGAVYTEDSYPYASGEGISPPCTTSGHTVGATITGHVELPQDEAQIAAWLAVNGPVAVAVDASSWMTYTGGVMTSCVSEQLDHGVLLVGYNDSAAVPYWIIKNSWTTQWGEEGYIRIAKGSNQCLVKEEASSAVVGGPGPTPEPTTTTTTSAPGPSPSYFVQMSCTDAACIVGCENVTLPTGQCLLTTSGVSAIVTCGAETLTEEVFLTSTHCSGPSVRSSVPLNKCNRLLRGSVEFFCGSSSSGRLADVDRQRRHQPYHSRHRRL
#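 Purified cruzain at 1.5 nM, pre-incubated 15 min with compound at room temperature in 100 mM sodium acetate pH 5.5, 5 mM DTT, 0.00005% Triton X-100. Reaction started with 2 uM Z-FR-AMC; AMC fluorescence increase over 60 s gives rate.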
# Cruzain inh Det: qHTS Assay for Promiscuous and Specific Inhibitors of Cruzain (with detergent) | 0.43% of 200,000 active | Cruzipain (Trypanosoma cruzi), P25779 | AID 1478, 2009 | purified cruzain, Z-FR-AMC fluorescence, 0.01% Triton | Potency, µM, for inactives: max response, negative = inhibition, usual class: inhibitors;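 further: plate controls were neutral wells for no effect and buffer without enzyme for full effect; nearly all actives have a fitted effect of over 40% in size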
#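 In this qHTS format, compounds are incubated with 1.5 nM cruzain for 15 min at room temperature before 2 uM Z-FR-AMC is added. Release of AMC is followed at 360/450 nm, and progress is taken as the 60 s fluorescence difference.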
# The depositor's hits bear a star; ? = inconclusive. The call rests on the fitted dose curve; in most records, active means well fitted curve in the direction sought with a large enough effect; inconclusive means small, poorly fitted or top-dose-only effect, or another doubt; inactive means no such curve, though single readings can be large; an effect the other way counts as inactive or inconclusive. Potency means the concentration at half of the fitted maximal effect.
SMILES,Cruzain inh noDet,Cruzain inh Det
CCC(Oc1ccccc1)C(=O)Nc1ccc(-c2nnc(-c3ccco3)o2)cc1 (stereo not drawn),9%,-7%
Cc1cccc(N2CCN(CCCNC(=O)c3nnc(Cc4c(F)cccc4Cl)o3)CC2C)c1 (stereo not drawn),-5%,-2%
COc1ccc2c(c1)CCc1c(C(=O)Nc3c(C)nn(Cc4ccc(Cl)cc4)c3C)noc1-2,2%,-5%
Cc1ccc(NC2=CC(c3ccccc3F)N(c3ccc(C)cc3)C2=O)cc1 (stereo not drawn),?,-8%
Cc1ccc(C(=O)CN2CCC(NC(=O)C3CCCCC3)CC2)cc1,?,25µM*
CCc1ccc(N=C2NC(=O)CC(C(=O)Nc3ccc(OC)cc3)S2)cc1 (stereo not drawn),?,-4%
Cc1ccc(-c2nnc(Nc3ccccc3)c3ccccc23)cc1S(=O)(=O)NCc1nc2ccccc2[nH]1,?,-6%
CCOC(=O)c1c(NC(=O)c2cc3n(n2)C(C(F)(F)F)CC(c2ccccc2)N3)sc(C)c1C (stereo not drawn),16µM*,-2%
O=C(CCCc1ccc(-c2ccccc2F)cc1)Nc1ccc(O)cc1,?,-3%
Cc1ccn2cc(-c3ccc(S(=O)(=O)N4CCOCC4)cc3)nc2c1,?,28µM*
Cc1ccc2c(CC(=O)Nc3cccc(Cl)c3C)coc2c1,-16%,-2%
COc1ccc(-n2nc(C(=O)Nc3ccc(Cl)cn3)c3c4ccccc4n(C)c3c2=O)cc1Cl,-12%,0%
Cc1ccc(C(=O)NCCSc2c(C)[nH]c3ccccc23)cc1[N+](=O)[O-],-2%,-8%
CC1=C(C(=O)Nc2ccc(C)cc2C)C(c2cccs2)n2nc(SCc3ccccc3Cl)nc2N1 (stereo not drawn),-6%,-2%
C[C@@]1([C@@H](NC(=O)c2cccs2)c2ccc(-c3ccccc3)cc2)C[C@H]1C1CCCCC1,7.9µM*,-2%
O=C(Nc1ccc(NC(=O)c2cccs2)cc1)c1ccc(Br)o1,25µM*,5%
O=C(N/N=C/C=C/c1ccccc1[N+](=O)[O-])c1cc(-c2ccccc2)n[nH]1,25µM*,-18%
CCCC(=O)Nc1ccc(Cl)c(NC(=S)NC(=O)c2cc3ccccc3o2)c1,5µM*,-3%
COc1ccc(N2CC(NC(=O)C3CC3)CC2=O)cc1OC (stereo not drawn),9%,1%
CCOc1ccc(-c2nnc(SCC(=O)NCc3ccc(Cl)cc3)o2)cc1,20µM*,25µM*
O=S(=O)(c1ccc(-c2nc3ccccc3s2)cc1)N1CCCC1,25µM*,3%
COc1c(F)c(F)c(C(=O)Nc2ccc3oc(-c4ccncc4)nc3c2)c(F)c1F,?,1%
O=C(Cn1c(=O)n(Cc2nc(-c3ccccc3)no2)c(=O)c2cc3c(cc21)OCO3)Nc1ccccc1,?,-4%
CCC(=O)Nc1ccc(C(=O)NNC(=O)C(c2ccccc2)c2ccccc2)cc1,?,-2%
COc1ccc(-c2nc3ccccc3s2)cc1NC(=O)c1ccc(F)cc1,-16%,1%
SMILES,Cruzain inh noDet,Cruzain inh Det
CCCCCn1c(=O)[nH]c2cc(C(=O)Nc3ccc(OC)c(OC)c3)ccc2c1=O,?,0%
O=C(Nc1ccc(Cl)cc1)Nc1nnc(CSCc2ccc(Cl)cc2)s1,5µM*,1%
COc1ccc(Cl)cc1NC(=O)c1cn(C2CCCCC2)c(=O)c2c1c1ccccc1n2C,10µM*,-1%
COc1ccc(/C=C(\NC(=O)c2ccccc2)C(=O)NC2CCCCC2)cc1,-7%,-3%
COc1ccc(C(=O)Nc2ccccc2SCc2cc(=O)c3cccc(C)c3[nH]2)cc1,-10%,1%
COC(=O)c1c(Oc2ccc(C(C)=O)cc2)nnc(-c2ccccc2)c1-c1ccccc1,-11%,-8%
CCN(CCCNC(=O)c1cc(Nc2ccc(OC)cc2OC)nc2ccccc12)c1cccc(C)c1,?,-5%
CCOC(=O)c1c(-c2ccc(C)cc2)csc1NC(=O)c1cc2ccccc2oc1=O,-7%,0%
Cc1ccc(Cc2nc3ccccc3nc2SCC(=O)N2CCN(c3ccccc3F)CC2)cc1,-6%,-1%
Cc1nn(-c2ccccc2Cl)c(Cl)c1/C=N/Nc1nc2ccccc2s1,13µM*,-2%
Cc1cccc(C)c1NC(=O)CCSc1nc(-c2ccc3c(c2)OCO3)cc(C(F)(F)F)n1,-9%,1%
CC(C)CC(NC(=O)c1ccc(Cl)cc1)C(=O)OCC(=O)c1ccc2c(c1)NC(=O)CO2 (stereo not drawn),20µM*,-20%
COc1cccc([C@@H]2Oc3ccc(OC)cc3C(=O)[C@H]2OC(=O)NS(=O)(=O)c2ccc(F)cc2)c1,-2%,-6%
COc1ccccc1CCNC(=O)Cc1c(C)c2cc(Cl)c(O)cc2oc1=O,?,8%
O=C(/C(=C(\[O-])c1ccccc1)[n+]1ccc2ccccc2c1)c1ccc(Cl)cc1,25µM*,0%
CN(CCOc1ccc(-c2ccn(S(=O)(=O)c3ccc(Cl)cc3)n2)cc1)c1ccccn1,-29%,2%
O=C(O)CSc1nnc2c3ccccc3c3ccccc3c2n1,-6%,-3%
CC(C)C(=O)Nc1ccc(N2CCCC2)cc1,-8%,-6%
CC1=NN(c2ccc(Br)cc2)C(=O)/C1=C/c1cccs1,-1%,-5%
CCCC(C(=O)NCc1ccccc1)N(C(=O)Cn1nnc(-c2cccs2)n1)c1ccc2c(c1)OCCO2 (stereo not drawn),20µM*,1%
